Assay results from the supplement of paper PMC6555819.

Assays:
Assay in all cases: PBM binding z-score (relative to random genomic background probes); higher = stronger binding; sequences stand for … in GC…GCGATTGACAGCGTAGAATGAAGG
[1] = system: RARb homodimer (NR concentration 270 nM)
Method in brief: (§1)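 Each nuclear receptor dimer, without ligand, was incubated for 1 h on custom Agilent 4×180K protein-binding microarrays. Binding was detected with antibodies against each partner (one per run), and scanned fluorescence was regression-normalized. The binding z-scores are referenced to random human genomic background probes.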

[2] = system: RARg:RXRa (NR concentration 270 nM, RXRa partner concentration 90 nM)
Method in brief: as §1

[3] = system: RARg homodimer (NR concentration 270 nM)
Method in brief: as §1

[4] = system: RXRa DBDmut IVT, anti-RXR (DBD mutation: RXRa K156A/R161A, NR concentration 90 nM)
Method in brief: as §1

[5] = system: RXRa homodimer (NR concentration 180 nM)
Method in brief: as §1

[6] = system: THRa:RXRa (NR concentration 90 nM, RXRa partner concentration 90 nM)
Method in brief: as §1

[7] = system: THRa homodimer (NR concentration 90 nM)
Method in brief: as §1

[8] = system: VDR homodimer (NR concentration 270 nM)
Method in brief: as §1

Row | Sequence | PBM binding z-score [1] | PBM binding z-score [2] | PBM binding z-score [3] | PBM binding z-score [4] | PBM binding z-score [5] | PBM binding z-score [6] | PBM binding z-score [7] | PBM binding z-score [8]
1 | GATACAGTGTCAAGGCCAGAGTACGCGTATTGAT | 1.04 | 0.527 | 1.03 | 0.061 | 0.517 | 0.471 | -0.196 | 0.431
2 | CCTACTGGGCCAAAAAGGGCATTGATGCCGATAA | 1.32 | 0.413 | 0.776 | -0.51 | 0.0736 | 0.26 | -0.987 | 0.107
3 | CCTTACGGGTCACGAGGATATAGCACGACGAGCG | 3.37 | 5.53 | 5.26 | 0.944 | 6.1 | 3.16 | 0.656 | 0.89
4 | CCTAGTTGGTCAAGGGCACACACGCTATAGGTAC | 1.78 | 1.41 | 1.99 | 0.232 | 0.726 | 1.09 | 0.605 | 1.09
5 | TAGCCTGGGTCATTGGGCCAGTATAGTACGCATC | 2.47 | 3.67 | 3.47 | 0.363 | 3.04 | 1.99 | -0.547 | 0.472
6 | ACTAGCAGGCCAAGGGTCACTCACGATTAGTCCG | 3.79 | 3.91 | 2.97 | 0.459 | 3.93 | 2.56 | 0.409 | 1.07
7 | GCGACTGGGGCATTAGCAGGTTACCATAACTTAA | 0.877 | 0.345 | 0.226 | 0.29 | 0.0797 | 0.892 | 0.101 | -0.236
8 | TTACCAAGGTGAAAGGTCGTTGGTGCACGCCTTG | 2.87 | 4.49 | 1.81 | 0.82 | 6.07 | 3.48 | 0.937 | 1.86
9 | ACTAGCAGGCCAATGGTCACTCAAGATTAGTCCG | 0.496 | 0.131 | 0.545 | -0.107 | 0.0416 | -0.312 | -0.672 | -0.707
10 | CCTCGGAGGACAACAAGAGGTCAGAGCTGCCAGA | 3.8 | 4.13 | 3.8 | 0.726 | 2.93 | 2.86 | 0.992 | 1.54
11 | CGAACGAGGGCATGAGTTGATAGCGAATGCCGAT | 0.689 | 1.25 | 1.69 | 2.41 | 1.09 | 1.09 | -0.229 | 1.5
12 | AGAATGAGGTTATCAAAGATCAGGGAAACGCTTG | 0.294 | 1.47 | 1.24 | 1.49 | 2.28 | 2.58 | 0.571 | 0.495
13 | CCTAGTTGGTCAGGAGGTCACTCACCGGATATGA | 3.92 | 4.48 | 3.73 | 0.697 | 3.58 | 3.17 | 2.09 | 2.45
14 | CGTCCAAGGTCAAACGTCAGTGAAGAGATGACGG | 3.94 | 6.09 | 6.4 | 3.98 | 6.29 | 3.76 | 2.1 | 3.22
15 | ATCTCTAGGTAACAAAGTTCAGTGAATGCCGAAC | 2.76 | 2.04 | 1.99 | 0.878 | 1.36 | 1.56 | 0.601 | 2.02
16 | TTACCAAGGTGCGCTGAGGTCGTTGATCCAACTC | 1.13 | 0.294 | -0.0595 | 1.12 | 0.936 | 3.59 | 1.87 | 3.64
17 | CGTCCAAGGTCAGCAGGTCAGTAAAAGCGACGTG | 4.97 | 6.32 | 6.68 | 2.49 | 5.07 | 3.97 | 2.48 | 1.81
18 | ATATGTAGGTTAGCGGGTCATTCAGTTTGCGCAT | 2.65 | 2.83 | 2.37 | 1.42 | 2.77 | 2.06 | 1.08 | 2.76
19 | ATCTCTAGGTAACCACGTTCAGTGAATGCCGAAC | 0.366 | 0.142 | 0.288 | -0.101 | 0.112 | 0.672 | 0.721 | 0.344

Row | Sequence | PBM binding z-score [1] | PBM binding z-score [2] | PBM binding z-score [3] | PBM binding z-score [4] | PBM binding z-score [5] | PBM binding z-score [6] | PBM binding z-score [7] | PBM binding z-score [8]
20 | AGAATGAGGTTAAGATCATGGAAACAGAATACAT | 0.492 | 1.94 | 1.49 | 0.788 | 2.62 | 2.2 | 0.477 | 0.212
21 | ACTGGGAGGACAAAGGTCAGAGCTACGCCAGTGA | 4.78 | 6.22 | 5.14 | 1.06 | 5.47 | 3.85 | 1.25 | 1.41
22 | CCTTACGGGTCACTGACAGGTTATAGAATTTGGA | 3.22 | 5.81 | 4.95 | 1.92 | 5.1 | 3.02 | 0.45 | 0.936
23 | GCTATCAGTTGAAAGGGCAACCGAATGATTCTCG | 1.81 | 1.22 | 1.28 | 0.45 | 1.26 | 0.693 | -0.411 | -0.03
24 | CCTTACGGGTCAACGTTATAGCACGGGTGGTACG | 3.19 | 4.85 | 4.64 | 0.494 | 5.03 | 2.36 | -0.182 | 0.692
25 | CCTGCTAGGTCATTGTCAGCTAATCTACAGTATG | 2.45 | 3.06 | 3.95 | 2.93 | 1.9 | 2.61 | 0.862 | 1.14
26 | ATATGTAGGTTAAGGGTCATTGAGGTTGGTTCGC | 4.17 | 4.87 | 3.36 | 1.89 | 6.28 | 3.55 | 2.06 | 4.8
27 | ACAGACAGGTGAGTGAAGGTAGCTCAGCTGGACG | -0.151 | -0.00932 | 0.0793 | -0.355 | 0.135 | 0.263 | -0.539 | -0.688
28 | ATCGAAAGGTCGAAGGTAAGTATACCCACCCGAA | 2.18 | 3.86 | 3.99 | 0.89 | 4.24 | 1.86 | 0.0677 | 0.843
29 | ACAAGCAGGCCAAGTTTGGGTCACTCAAACAAAG | 2.34 | 2.8 | 1.88 | -0.286 | 1.1 | 2.47 | 0.738 | -0.0153
30 | CTACCAAGGTGAACGAGGTCGTTGATTACTATTC | 2.24 | 2.13 | 1.32 | 1.85 | 2.26 | 3.36 | 2.17 | 3.61
31 | CAAACTAGGTCACAGAGGTGAAAGTCCGTGCGTA | 3.98 | 5.15 | 5.24 | 1.76 | 4.44 | 3.9 | 2.28 | 2.6
32 | CGTCCAAGGACAGAGAGGTCAGTGAATGCCGAGT | 4 | 3.21 | 3.98 | 1.29 | 2.11 | 3.27 | 1.69 | 2.7
33 | GCTAGGTGGTCAGTAAAAGGTCACACACCGGTCG | 5.21 | 6.23 | 5.47 | 0.0546 | 5.57 | 3.55 | 1.73 | 2.03
34 | AGAACGAGGGCAGTGAGTTGATAGCACGGGTGGC | 0.73 | 0.413 | 0.886 | 1.24 | 0.269 | 0.176 | -0.413 | 2.23
35 | CCGACTGGGGCATAAGGTTGCCATAAGCCAGCCC | 0.294 | 0.249 | 0.278 | -0.617 | -0.0266 | 0.276 | -0.00565 | -0.0503
36 | CGTCCAGGGTCAAAGGTCAGTGAAGAGATGACGG | 5.11 | 8.3 | 7 | 2.98 | 9.93 | 4.54 | 1.48 | 3.04
37 | ACTAGTTGGTCAGCTGAGGACACACACAATTCGG | 1.64 | 1.18 | 1.82 | 0.558 | 0.282 | 4.7 | 4.2 | 0.259
38 | TCTAGTTGGTCAAAGGTCACACAGTCGAAATGCG | 5.27 | 7.05 | 6.38 | 1.73 | 8.22 | 4.12 | 2.06 | 2.98

Row | Sequence | PBM binding z-score [1] | PBM binding z-score [2] | PBM binding z-score [3] | PBM binding z-score [4] | PBM binding z-score [5] | PBM binding z-score [6] | PBM binding z-score [7] | PBM binding z-score [8]
39 | GGAACGAGGGCAAGGTTGATAGCATCTGTCGACG | 1.67 | 1.67 | 1.88 | 1.72 | 1.32 | 1.45 | 0.156 | 1.39
40 | ATCTCTAGGTAACAAGTTCAGTGAAAGAGAGGAC | 1.78 | 1.52 | 1.61 | 1.06 | 0.955 | 1.68 | 0.986 | 3.36
41 | ATCTGTAGGTAAAGTTCAGTGAAAGATCGATAGA | 2.24 | 1.86 | 2.25 | 1.35 | 1.16 | 0.595 | -0.247 | 1.83
42 | GTACCAAGGTGAAAAGGTCGTTGATGAGTAGGCG | 3.49 | 4.66 | 2.59 | 0.369 | 3.57 | 2.58 | 0.7 | 1.7
43 | TCATATAGGTAAATAGGTGAAAGTCCGTAAGTTA | 1.17 | 1.26 | 0.407 | 1.39 | 1.62 | 0.865 | 0.0399 | 0.337
44 | ATCTCTAGGTAAATTTCAGTGAAAGATCGATAGA | -0.353 | 0.0563 | 0.241 | 0.179 | 0.137 | 0.356 | -0.0111 | 0.034
45 | AGAACGGGGGCAATGAGTTGATAGCACGGGTGGC | 1.83 | 2.87 | 2.43 | 3.17 | 2.3 | 2.45 | 1.33 | 5.08
46 | CCTGACGGGTCAAGGTTATAGCACGGGTGGTACG | 3.21 | 4.37 | 4.65 | 0.202 | 4.64 | 2.63 | 0.682 | 1.34
47 | CCCAGTAGGTTATGGGGCATTCAGGCAACGGTGA | 0.987 | 0.653 | 0.48 | -1.2 | 0.869 | 0.512 | -0.000965 | 0.0729
48 | CCTACTGGGCCAAAAAGGTCATGGATGCCGATAA | 1.31 | 5 | 4.57 | 0.231 | 5.58 | 3.41 | 1.05 | 1.81
49 | GTACCAAGGTGAATCGGTCGTTGATGAGTAGGCG | 1.27 | 1.17 | 1.01 | -0.343 | 0.482 | 1.49 | 0.486 | -0.443
50 | CAAACTAGGTCACGAAAAGTCAAAGTCGAATGAC | 3.38 | 4.82 | 5.38 | 1.53 | 3.85 | 3.35 | 1.25 | 0.644
51 | ATCTCTAGGTAAGAGTTCAGTGAATCCCGAGGAT | 1.91 | 1.21 | 1.51 | 1.71 | 1.16 | 0.872 | 0.129 | 3.85
52 | CGTCCAAGGTCGATGCTAGGTCAGTGAAAGCATT | 3.05 | 4.58 | 2.78 | 1.32 | 1.41 | 3.28 | 1.45 | 1.09
53 | CCTACCGGGCCACGAAAGGTCATTGATTCAGTGA | 4.84 | 4.67 | 4.47 | 0.0824 | 4.98 | 4.19 | 1.46 | 2.22
54 | GCTAGTTGGTAAGTAAAAGGTCACACACCGGTCG | 5.2 | 4.96 | 4.06 | 0.677 | 4.99 | 3.48 | 1.73 | 1.63
55 | AGAACGAGGGCAATGAGTTTATAGCACGGGTGGC | 1.18 | 1.27 | 1.88 | 2.91 | 0.965 | 0.983 | -0.489 | 5.83
56 | CCTCGGACGACAGAAGGTCAGAGCTGTCCGCTTT | 3.09 | 2.54 | 2.68 | 0.306 | 1.98 | 1.57 | -0.117 | 0.204
